Test results from the supplement of paper PMC12645437, “Orthogonal IMiD-Degron Pairs Induce Selective Protein Degradation in Cells” (ACS Chemical Biology, 2025).
In all, about 8,300 sequences were measured (“log2 fold change of degron read counts, EGFP-low vs EGFP+ sorted cells (limma voom), compound-induced degradation”: median about -1.1, highest 2% from about 3.2 on). This is one part of a sample in which the highest values are shown more often than they occur.

T1: CRBN, Q96SW2
T1 chain: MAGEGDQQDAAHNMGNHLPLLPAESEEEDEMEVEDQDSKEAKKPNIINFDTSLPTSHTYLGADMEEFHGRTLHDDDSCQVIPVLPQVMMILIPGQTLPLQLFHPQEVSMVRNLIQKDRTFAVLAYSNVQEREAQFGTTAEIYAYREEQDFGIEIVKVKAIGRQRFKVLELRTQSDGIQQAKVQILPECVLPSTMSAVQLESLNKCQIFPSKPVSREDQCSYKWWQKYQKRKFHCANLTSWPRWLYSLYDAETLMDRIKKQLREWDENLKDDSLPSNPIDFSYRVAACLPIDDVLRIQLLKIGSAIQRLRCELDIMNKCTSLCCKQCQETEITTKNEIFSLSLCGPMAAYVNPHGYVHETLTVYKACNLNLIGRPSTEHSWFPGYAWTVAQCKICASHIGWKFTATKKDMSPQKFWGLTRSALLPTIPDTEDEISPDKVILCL


Molecular target: T1, CRBN, Q96SW2
Assay: log2 fold change of degron read counts, EGFP-low vs EGFP+ sorted cells (limma voom), compound-induced degradation; higher = more compound-induced degradation of the degron-EGFP fusion; degrons are variants of IKZF1/3 zinc finger 2; compound dose not given here
Settings: Jurkat, 18 h
[1] = compound: compound 19 (5-tert-butyl-thalidomide)
[2] = compound: compound 22 (5-morpholino-thalidomide)
[3] = compound: compound 33 (diphenyl IMiD analogue)
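Also: pooled lentiviral library of zinc finger degron-EGFP fusions in mCherry-positive Jurkat cells, FACS-sorted after compound exposure, with degron abundance counted by next-generation sequencing.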

Sequence	log2 fold change of degron read counts [1]	log2 fold change of degron read counts [2]	log2 fold change of degron read counts [3]	log2 fold change of degron read counts (compound: thalidomide)
FMCEQCGAPFTQKGNLLRHIKL [46F_47M_49E_50Q_52G_53A_54P_55F_67L_, Q9UKT9]	-0.389	-0.627	1.41	-0.399
FTCEICGHIFTQKGNLLRHIKL [46F_47T_49E_50I_52G_53H_54I_55F_67L_, Q9UKT9]	-2.87	-3.7	-2.68	-2.59
FGCDICGANFTQKGNLLRHIKL [46F_47G_49D_50I_52G_53A_54N_55F_67L_, Q9UKT9]	-0.278	-0.474	0.0264	-0.564
FYCNQCGRHFTQKGNLLRHIKL [46F_47Y_49N_50Q_52G_53R_54H_55F_67L_, Q9UKT9]	-2.11	-2.71	-2.01	-2.05
FRCNQCGHLFTQKGNLLRHIKL [46F_47R_49N_50Q_52G_53H_54L_55F_67L_, Q9UKT9]	-2.18	-2.82	-2.46	-2.45
LFCNQCGFACTQKGNLLRHIKL [46L_47F_49N_50Q_52G_53F_54A_55C_67L_, Q9UKT9]	-0.744	-1.36	-1.06	-1.14
LACNQCGFECTQKGNLLRHIKL [46L_47A_49N_50Q_52G_53F_54E_55C_67L_, Q9UKT9]	-2.6	-2.34	-2.97	-2.24
FYCNQCGRLFTQKGNLLRHIKL [46F_47Y_49N_50Q_52G_53R_54L_55F_67L_, Q9UKT9]	-1.45	-2.33	-2.01	-1.7
FKCDVCGAVFTQKGNLLRHIKL [46F_47K_49D_50V_52G_53A_54V_55F_67L_, Q9UKT9]	-3.26	-3.42	-3.55	-2.43
FVCDQCGAEFTQKGNLLRHIKL [46F_47V_49D_50Q_52G_53A_54E_55F_67L_, Q9UKT9]	-3.02	-2.35	-2.96	-1.78
FCCNQCGASFTQKGNLLRHIKL [46F_47C_49N_50Q_52G_53A_54S_55F_67L_, Q9UKT9]	-1.43	-1.92	-0.445	-1.53
LWCEICGFLCTQKGNLLRHIKL [46L_47W_49E_50I_52G_53F_54L_55C_67L_, Q9UKT9]	1.13	1.39	1.44	0.295
FKCNICGAHFTQKGNLLRHIKL [46F_47K_49N_50I_52G_53A_54H_55F_67L_, Q9UKT9]	-1.74	-2.18	-2.99	-1.98
FHCPVCGAIFTQKGNLLRHIKL [46F_47H_49P_50V_52G_53A_54I_55F_67L_, Q9UKT9]	0.164	0.683	1.33	-0.0983
FCCDICGAIFTQKGNLLRHIKL [46F_47C_49D_50I_52G_53A_54I_55F_67L_, Q9UKT9]	-0.218	0.0957	1.18	0.132
FFCPVCGAIFTQKGNLLRHIKL [46F_47F_49P_50V_52G_53A_54I_55F_67L_, Q9UKT9]	1.97	2.07	0.852	0.24
FYCNVCGAIFTQKGNLLRHIKL [46F_47Y_49N_50V_52G_53A_54I_55F_67L_, Q9UKT9]	-0.301	0.0156	-0.132	-1.44
FGCPVCGAIFTQKGNLLRHIKL [46F_47G_49P_50V_52G_53A_54I_55F_67L_, Q9UKT9]	3.73	2.12	2.5	0.899
FKCDICGAIFTQKGNLLRHIKL [46F_47K_49D_50I_52G_53A_54I_55F_67L_, Q9UKT9]	-2.93	-3.42	-2.93	-2.01
FRCNVCGAIFTQKGNLLRHIKL [46F_47R_49N_50V_52G_53A_54I_55F_67L_, Q9UKT9]	-1.97	-2.04	-0.492	-0.595
FQCPVCGAIFTQKGNLLRHIKL [46F_47Q_49P_50V_52G_53A_54I_55F_67L_, Q9UKT9]	-0.448	3.15	2.64	3.53
FRCPVCGAIFTQKGNLLRHIKL [46F_47R_49P_50V_52G_53A_54I_55F_67L_, Q9UKT9]	-1.67	-0.943	0.606	0.832
FQCNVCGAIFTQKGNLLRHIKL [46F_47Q_49N_50V_52G_53A_54I_55F_67L_, Q9UKT9]	-1.8	1.3	1.44	3.37
FQCDICGAIFTQKGNLLRHIKL [46F_47Q_49D_50I_52G_53A_54I_55F_67L_, Q9UKT9]	-1.32	2.34	1.7	3.47
FVCPVCGAIFTQKGNLLRHIKL [46F_47V_49P_50V_52G_53A_54I_55F_67L_, Q9UKT9]	-1.21	0.225	1.42	1.3
FQCEQCGAWFTQKGNLLRHIKL [46F_47Q_49E_50Q_52G_53A_54W_55F_67L_, Q9UKT9]	-2.85	-2.85	-1.86	-0.183
FRCDICGAHFTQKGNLLRHIKL [46F_47R_49D_50I_52G_53A_54H_55F_67L_, Q9UKT9]	-1.41	-1.53	0.162	-1.18
FACDVCGACFTQKGNLLRHIKL [46F_47A_49D_50V_52G_53A_54C_55F_67L_, Q9UKT9]	1.83	-0.406	-0.331	-2.56
